“And” between values parts separate entries of the source, which are not always exact repeats. Equal entries are not always repeated. Compounds without any hit were thinned out: in the full panel of roughly 83,000, 20% have a hit.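 Negative percent growth values reflect cell death: -40 means 40% of the cells present at the start died, and -100 means all died.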 The source made the active and inactive calls. The calls were made as follows: active = growth percent below 10; inactive = the rest.
Columns and labels:
Test in all cases: NCI-60 one-dose screen, 48 h (100 = growth as untreated, 0 = no growth, -100 = all killed)
Conditions in all cases: 10 µM unless noted
HCT-15 colon = tested on: HCT-15 colon
SNB-19 CNS = tested on: SNB-19 CNS
U251 CNS = tested on: U251 CNS
PC-3 prostate = tested on: PC-3 prostate
SK-MEL-5 melanoma = tested on: SK-MEL-5 melanoma
LOX IMVI melanoma = tested on: LOX IMVI melanoma
SK-MEL-28 melanoma = tested on: SK-MEL-28 melanoma
SK-MEL-2 melanoma = tested on: SK-MEL-2 melanoma
EKVX NSCLC = tested on: EKVX NSCLC
SN12C renal = tested on: SN12C renal
UO-31 renal = tested on: UO-31 renal
TK-10 renal = tested on: TK-10 renal
ACHN renal = tested on: ACHN renal
CAKI-1 renal = tested on: CAKI-1 renal
A498 renal = tested on: A498 renal
CCRF-CEM leukemia = tested on: CCRF-CEM leukemia
MOLT-4 leukemia = tested on: MOLT-4 leukemia
UACC-62 melanoma = tested on: UACC-62 melanoma
SNB-75 CNS = tested on: SNB-75 CNS

Structure (SMILES)	growth (HCT-15 colon)	growth (SNB-19 CNS)	growth (U251 CNS)	growth (PC-3 prostate)	growth (SK-MEL-5 melanoma)	growth (LOX IMVI melanoma)	growth (SK-MEL-28 melanoma)	growth (SK-MEL-2 melanoma)	growth (EKVX NSCLC)	growth (SN12C renal)	growth (UO-31 renal)	growth (TK-10 renal)	growth (ACHN renal)	growth (CAKI-1 renal)	growth (A498 renal)	growth (CCRF-CEM leukemia)	growth (MOLT-4 leukemia)	growth (UACC-62 melanoma)	growth (SNB-75 CNS)
CC12CCC(CC1)C(C)(C)O2	97.2% (inactive)	103% (inactive)	103% (inactive)	99.7% (inactive)	102% (inactive)	97.4% (inactive)	114% (inactive)	90.7% (inactive)	97.6% (inactive)	103% (inactive)	87.4% (inactive)	93.8% (inactive)	104% (inactive)	91.4% (inactive)	92.7% (inactive)	92.4% (inactive)	103% (inactive)	–	–
O=C(O)COc1cc(-c2ccccc2F)nc2cc3c(cc12)OCO3	–	–	–	–	–	–	–	–	–	–	–	–	–	–	–	–	–	83.2% [100 µM] (inactive) and 64.8% [100 µM] (inactive)	–
Cc1ccc(-c2noc(C)n2)cc1	101% (inactive)	105% (inactive)	–	97.9% (inactive)	99.7% (inactive)	99.7% (inactive)	110% (inactive)	120% (inactive)	–	102% (inactive)	84% (inactive)	107% (inactive)	105% (inactive)	94.5% (inactive)	80.8% (inactive)	103% (inactive)	90.5% (inactive)	105% (inactive)	85.9% (inactive)
CCOc1ccc(Nc2c3ccccc3nc3ccccc23)cc1	91.1% (inactive) and 17.4% (inactive) and 22% (inactive)	91.1% (inactive) and 44.3% (inactive) and 35.2% (inactive)	86% (inactive) and 21.4% (inactive) and 28.1% (inactive)	90.6% (inactive) and 25.6% (inactive) and 39.5% (inactive)	80.6% (inactive) and -65.9% (active) and 0.799% (active)	94.5% (inactive) and 3.66% (active) and 11.5% (inactive)	106% (inactive) and 46.8% (inactive) and 66.1% (inactive)	104% (inactive) and 34% (inactive) and 72.1% (inactive)	42.8% (inactive) and 42.1% (inactive)	–	62.8% (inactive) and 0.768% (active) and 1.99% (active)	–	84.9% (inactive) and -30.4% (active) and 6.25% (active)	91.3% (inactive) and 6.56% (active) and -17% (active)	73.5% (inactive) and 35.5% (inactive) and 72.8% (inactive)	99.8% (inactive) and 12.4% (inactive) and 4.91% (active)	–	84.8% (inactive) and 18.9% (inactive) and 31.8% (inactive)	77.1% (inactive) and 38.2% (inactive) and 21.5% (inactive)
COC(=O)C(=O)C(C(=O)C(=O)Nc1ccccc1OC)c1nc2ccc([N+](=O)[O-])cc2[nH]c1=O (stereo not drawn)	–	–	–	–	–	–	–	–	–	–	–	–	–	–	–	–	–	41.9% [100 µM] (inactive) and 22.7% [100 µM] (inactive)	–
CC1=CC(=O)c2ccc(C)cc2C1=O	–	–	–	–	–	–	–	–	–	–	–	–	–	–	–	–	–	-90.3% [100 µM] (active) and -100% [100 µM] (active)	–
O=C(CCc1ccc(O)c(O)c1)c1ccc(O)c(O)c1O	–	–	–	–	–	–	–	–	–	–	–	–	–	–	–	–	–	-41% [100 µM] (active) and -97.2% [100 µM] (active)	–
O=C1C2=C(C(=O)c3ccccc31)C(O)(S(=O)(=O)O)C(O)(S(=O)(=O)O)C1N=CC=CC21 (stereo not drawn)	32.3% (inactive) and 38.7% (inactive)	43.8% (inactive) and 48.5% (inactive)	30.3% (inactive) and 18.7% (inactive)	31.8% (inactive) and 30.2% (inactive)	26.6% (inactive) and 29.7% (inactive)	36.7% (inactive) and 24.7% (inactive)	–	65.2% (inactive) and 47.4% (inactive)	36.4% (inactive) and 30.5% (inactive)	34.5% (inactive) and 39.1% (inactive)	42.2% (inactive) and -0.599% (active)	71.8% (inactive) and 68.1% (inactive)	36.3% (inactive) and 32.8% (inactive)	21.9% (inactive) and 15.8% (inactive)	82.1% (inactive) and 33.9% (inactive)	25.1% (inactive) and 41.9% (inactive)	25.6% (inactive) and 48.2% (inactive)	51.3% (inactive) and 45.6% (inactive)	61.1% (inactive) and 35.1% (inactive)
Cc1nn(-c2ccc(Cl)cc2)c2ncnc(N/N=C/c3ccccc3O)c12	31.9% (inactive) and 27.1% (inactive)	29.6% (inactive) and 23.7% (inactive)	13% (inactive) and 11.8% (inactive)	41.6% (inactive) and 28.1% (inactive)	-62.4% (active) and -60.4% (active)	35.1% (inactive) and 7.4% (active)	–	12.3% (inactive) and 36% (inactive)	38.1% (inactive) and 5.43% (active)	23.1% (inactive) and 4.76% (active)	35.2% (inactive) and -11.4% (active)	16.4% (inactive) and 36.7% (inactive)	16.5% (inactive) and 5.9% (active)	13.5% (inactive) and 5.47% (active)	78.5% (inactive) and 69.6% (inactive)	–	9.43% (active) and 6.36% (active)	13.5% (inactive) and -37.1% (active)	–
